Reference: the supplement of paper PMC7530171
Where a name gives a salt, the structure may show the parent alone. ± gives the standard deviation.

Each molecule was assayed on THP-1 macrophages infected with Mycobacterium tuberculosis H37Rv (assay: intracellular M.tb growth inhibition relative to DMSO (0) and 4 uM bedaquiline (100); higher = stronger inhibition of intracellular bacterial growth). Conditions: 10 µM; 4 days.
Description: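 OICR kinase inhibitor library screened in duplicate at 10 uM against THP-1 macrophages (PMA-differentiated) infected with M. tuberculosis H37Rv-pTEC27 (tdTomato RFP), 4 days at 37 C. Rows with complete host cell loss (placeholder inhibition 0, cell loss 100) were removed.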

Point of comparison: `Nc1cc(C(F)(F)F)c(-c2cc(N3CCOCC3)nc(N3CCOCC3)n2)cn1`, “intracellular M.tb growth inhibition” value -76.8 ± 110%. Against it:
- COc1cc2nccc(Oc3ccc(NC(=O)C4(C(=O)Nc5ccc(F)cc5)CC4)cc3)c2cc1OC — higher, 94.8 ± 23%
- COc1cc2c(Nc3ccc(NC(=O)c4ccccc4)cc3)ncnc2cc1OCCCN1CCOCC1 — within error, -10.1 ± 48%
- NC(=O)c1ccc(N(C(N)=O)c2c(F)cccc2F)nc1-c1ccc(F)cc1F — within error, -1.77 ± 10%
- O=c1cc(-c2cccc3c2Sc2ccccc2S3)oc(N2CCOCC2)c1 — within error, 3.07 ± 24%
- O=C(Nc1nc2ccccc2n1CCN1CCOCC1)c1cccc([N+](=O)[O-])c1 [IRAK-1/4 Inhibitor I] — within error, 13.1 ± 7.2%
- Cc1ccc(NC(=O)c2ccc(CN3CCN(C)CC3)cc2)cc1Nc1nccc(-c2cccnc2)n1 [Imatinib Mesylate] — higher, 54.9 ± 5%
- Cc1ccc(NC(=O)c2cccc(N(C)C)c2)cc1NC(=O)c1ccc(O)cc1 — within error, 36 ± 37%
- NC(=O)Nc1cc(-c2cccc(F)c2)sc1C(=O)N[C@H]1CCCNC1 — within error, -218 ± 310%
- CN(C)S(=O)(=O)c1ccc2c(c1)/C(=C/c1cc3c([nH]1)CCCC3)C(=O)N2 — within error, -51.7 ± 62%
- NC(=O)c1ccc(-c2nc(-c3ccccn3)c(-c3ccc4c(c3)OCO4)[nH]2)cc1 — within error, 17.9 ± 36%
- Nc1nccc(-c2ccc3noc(-c4ccc(Cl)cc4)c3c2)n1 [PIM 1 Inhibitor 2] — within error, 20.6 ± 8.4%
- Nc1cccc(-c2cc3c(Oc4cccc(O)c4)ncnc3[nH]2)c1 — within error, -14.2 ± 26%
- CC(=O)c1ccc(N2CCOCC2)cc1O — within error, -148 ± 170%
- C[C@@H]1CCN(C(=O)CC#N)C[C@@H]1N(C)c1ncnc2[nH]ccc12 — within error, -17.5 ± 21%
- C[C@@H](Oc1cc(-c2cnn(C3CCNCC3)c2)cnc1N)c1c(Cl)ccc(F)c1Cl — within error, -114 ± 120%
- O=C1NC(=O)/C(=C/c2ccc(-c3ccc(F)cc3O)o2)S1 — within error, 25.3 ± 6.9%
- CC(C)(C)c1cc(NC(=O)Nc2ccc(-c3cn4c(n3)sc3cc(OCCN5CCOCC5)ccc34)cc2)no1 — higher, 85.7 ± 43%
- COc1ccc(CNC(=O)Nc2ncc([N+](=O)[O-])s2)cc1 — within error, 20.1 ± 28%
- O=C(CO)N1CCC(c2n[nH]c(-c3ccc(Cl)cc3)c2-c2ccncn2)CC1 — within error, -135 ± 140%
- COc1cc2ncn(-c3cc(OCc4ccccc4C(F)(F)F)c(C(N)=O)s3)c2cc1OC — within error, 38.7 ± 14%
- CCCCCCCC(=O)OCCOC(=O)CCCCCCC [Dioctanoylglycol] — within error, 0.763 ± 3%
- COc1cc(OC)c(/C=C/S(=O)(=O)Cc2ccc(OC)c(NCC(=O)O)c2)c(OC)c1 — within error, -33.5 ± 120%
- Cc1cn(-c2cc(NC(=O)c3ccc(C)c(Nc4nccc(-c5cccnc5)n4)c3)cc(C(F)(F)F)c2)cn1 [Nilotinib] — within error, -5.88 ± 8.3%
- O=C1NC(=O)/C(=C/c2ccc3c(c2)OC(F)(F)O3)S1 — within error, 42.5 ± 35%
- CCc1cncnc1N1CCN(Cc2nc3ccc(C(F)(F)F)cc3[nH]2)CC1 — within error, 16.2 ± 23%
- COc1nccc(-c2c(-c3ccc(F)cc3)ncn2C2CCNCC2)n1 — within error, -58.3 ± 93%
- Cc1nc(Nc2ncc(C(=O)Nc3c(C)cccc3Cl)s2)cc(N2CCN(CCO)CC2)n1 [Dasatinib] — within error, 47.9 ± 35%
- O=C(NOCC1CC1)c1cc(Br)c(F)c(F)c1Nc1ccc(I)cc1Cl — higher, 59.8 ± 16%
- CC(C)c1cnn2c(NCc3ccccc3)cc(NCCCCCCN)nc12 [BS-181 hydrochloride] — within error, 3.6 ± 5.1%
- C[C@@]1(C(=O)Nc2ccc(F)nc2)CCCN1c1nc(Nc2cc(C3CC3)n[nH]2)c2cccn2n1 — lower, -265 ± 70%
- Cc1cc(Nc2nc(N[C@@H](C)c3ncc(F)cn3)ncc2Cl)[nH]n1 — within error, -234 ± 120%
- COc1cc(Nc2ncc(F)c(Nc3ccc4c(n3)N(COP(=O)(O)O)C(=O)C(C)(C)O4)n2)cc(OC)c1OC — within error, 11 ± 16%
- CO[C@H]1C[C@@H]2CC[C@@H](C)[C@@](O)(O2)C(=O)C(=O)N2CCCC[C@H]2C(=O)O[C@H]([C@H](C)C[C@@H]2CC[C@@H](OCCO)[C@H](OC)C2)CC(=O)[C@H](C)/C=C(\C)[C@@H](O)[C@@H](OC)C(=O)[C@H](C)C[C@H](C)/C=C/C=C/C=C/1C [Everolimus] — within error, 3.03 ± 13%
- CS(=O)(=O)CCNCc1nc(-c2ccc3ncnc(Nc4ccc(OCc5cccc(F)c5)c(Cl)c4)c3c2)cs1 — within error, 37.8 ± 12%
- Cn1cc(-c2ccc3nnc(Sc4ccc5ncccc5c4)n3n2)cn1 — within error, -164 ± 130%
- Cc1cc(C)c(/C=C2\C(=O)Nc3ccccc32)[nH]1 — within error, 8.19 ± 12%
